Measured values: PubChem BioAssay (Tox21)
Several values for one entry are separate records, joined by “and”; a condition that tells them apart may be missing. Equal entries are not always repeated. Inconclusive results are not listed. Where a call stands in place of a potency, no number is given. A structure can be active in one record and inactive in another. Activity calls are given as the source filed them. Unless noted, calls come from the whole dose curve; as a rule, active = well fitted curve in the direction sought with a large enough effect in the repeat runs; inconclusive = weak or mixed curves; inactive = no such curve, though single readings can be large; an effect the other way counts as inactive or inconclusive. Starred links: 1 amine or outer side, 2 acyl side, 3 side chain; linkers in the order of their positions; H or OH if unused. Positions of bridges follow the written chain, without caps; N, C: chain ends. Non-standard residues stand in square brackets, D forms with d. Residues, ends and D or L forms follow the SMILES beside them. Chains are numbered I, II in the order given. Actinocin(9to1) = Cc1c2oc3c(C)ccc(C(=O)[*:1])c3nc-2c(C(=O)[*:2])c(N)c1=O; NMeV = CN[C@H](C(=O)O)C(C)C; Sar = CNCC(=O)O

Assays:
[1] = qHTS assay for small molecule agonists of the p53 signaling pathway (AID 651631; calls by dose curve; note: nearly all actives have a fitted effect of over 15% in size; note: potency is the fitted concentration of half-maximal effect)
Summary of the method: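 Read-out is beta-lactamase FRET fluorescence measured 2 h after substrate addition at room temperature, in HCT-116 cells with a p53 response element-driven reporter exposed to compounds for 16 h at 37 °C.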

[2] = qHTS assay for small molecules that induce genotoxicity in human embryonic kidney cells expressing luciferase-tagged ATAD5 (AID 651632); note: nearly all actives have a fitted effect of over 15% in size
Summary of the method: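 Cells were seeded at 2,000 per well, dosed with compound, and incubated 16 hr at 37C in 5% CO2. Luciferase activity was then quantified after a 30 min room-temperature incubation with Amplite.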

[3] = qHTS assay for small molecule agonists of the p53 signaling pathway - cell viability (AID 651633; calls by dose curve; note: nearly all actives have a fitted effect of over 30% in size; note: potency is the fitted concentration of half-maximal effect)
Summary of the method: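 Viability counter-read: CellTiter-Glo luminescence (30 min, room temperature) in the same p53RE-bla plates. These plates had been exposed to compounds for 16 h at 37 C.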

[4] = qHTS assay for small molecules that induce genotoxicity in human embryonic kidney cells expressing luciferase-tagged ATAD5 - cell viability (AID 651634; calls by dose curve; note: nearly all actives have a fitted effect of over 25% in size; note: potency is the fitted concentration of half-maximal effect)
Summary of the method: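 Cells (HEK293T, luciferase-tagged ATAD5) are seeded at 2,000 per well, dosed with compound or DMSO vehicle, and incubated 15.5 hr at 37C and 5% CO2. CellTiter-Fluor is added for 30 min before fluorescence is measured.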

[5] = qHTS assay for small molecule disruptors of the mitochondrial membrane potential - cell viability (AID 720634; calls by dose curve; note: nearly all actives have a fitted effect of over 20% in size; note: potency is the fitted concentration of half-maximal effect)
Summary of the method: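 Cytotoxicity was measured by ATP quantitation in HepG2 wells that had first been treated with compound for 1 hr and stained with m-MPI dye; CellTiter-Glo incubation was 30 min at room temperature.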

[6] = qHTS assay to test for compound auto fluorescence at 590 nm (red) in HepG2 cells (AID 720674)
Summary of the method: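 We screened compounds on adherent HepG2 cells, incubating them for an hour at 37 C in 5% CO2 before reading emission at 590 nm under 540 nm excitation; values reflect equivalence to Rose Bengal sodium fluorescence.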

[7] = qHTS assay to test for compound auto fluorescence at 535 nm (green) in HepG2 cells (AID 720675)
[8] = qHTS assay to test for compound auto fluorescence at 460 nm (blue) in HEK293 cells (AID 720678)
Summary of the method: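 Intrinsic compound fluorescence is recorded in live HEK293 cultures after overnight incubation at 37C, 5% CO2, using excitation 405 nm and emission 460 nm. Values are referenced to triamterene.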

[9] = qHTS assay to test for compound auto fluorescence at 590 nm (red) in HEK293 cells (AID 720679)
Summary of the method: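 Red autofluorescence, HEK293 cells: 2,000 cells/well; attach 4-5 hr 37C; add 23 nL cpd or DMSO; incubate o/n 37C 5% CO2; read Ex540/Em590; Rose Bengal sodium reference.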

[10] = qHTS assay for small molecule disruptors of the mitochondrial membrane potential (AID 720635)
Summary of the method: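 Mitochondrial membrane potential tracked with Mito-MPS dye, red aggregates (ex 540/em 590 nm) against green monomers (ex 490/em 535 nm). Compound treatment 1 hr at 37C, dye 30 min in HepG2.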

CCCNC(C)C(=O)Nc1ccccc1C (stereo not given)
Potency [1]: inactive | Potency [2]: inactive | Potency [3]: inactive | Potency [4]: inactive | Potency [5]: inactive | outcome [6]: inactive | Potency [7]: inactive | Potency [8]: inactive | outcome [9]: inactive

OCC(CO)N[C@H]1C[C@](O)(CO)[C@@H](O)[C@H](O)[C@H]1O
Potency [1]: inactive | Potency [2]: inactive | Potency [3]: inactive | Potency [4]: inactive | Potency [5]: inactive | Potency [10]: inactive | outcome [6]: inactive | Potency [8]: inactive | outcome [9]: inactive

CCCCOCCOC(=O)c1ccccc1C(=O)OCCOCCCC
Potency [1]: inactive | Potency [2]: inactive | Potency [3]: inactive | Potency [4]: inactive | Potency [5]: inactive | outcome [6]: inactive | Potency [7]: inactive | Potency [8]: inactive | outcome [9]: inactive

NCCCCCC(=O)O
Potency [1]: inactive | Potency [2]: inactive | Potency [3]: inactive | Potency [4]: inactive | Potency [5]: inactive | Potency [10]: inactive | fluorescence, relative to Rose Bengal [6]: -0.673% [at 18.6 µM] (inactive) | fluorescence, % of fluorescein control [7]: 0.0481% [at 18.6 µM] (inactive) | fluorescence, % of triamterene [8]: 0.0733% [at 18.6 µM] (inactive) | fluorescence, % of fluorescent control [9]: 0.0137% [at 18.6 µM] (inactive)

Nc1cc(S(=O)(=O)O)cc2cc(S(=O)(=O)O)cc(O)c12
Potency [1]: inactive | Potency [2]: inactive | Potency [3]: inactive | Potency [4]: inactive | Potency [5]: inactive | Potency [10]: inactive | outcome [6]: inactive | Potency [7]: inactive | outcome [9]: inactive

Cc1cc(C(C)(C)C)c(O)c(C(C)(C)C)c1
Potency [1]: inactive | Potency [2]: inactive | Potency [3]: inactive | Potency [4]: inactive | Potency [5]: inactive | outcome [6]: inactive | Potency [7]: inactive | Potency [8]: inactive | outcome [9]: inactive

Cc1cccc([N+](=O)[O-])c1C(=O)O
Potency [1]: inactive | Potency [2]: inactive | Potency [3]: inactive | Potency [4]: inactive | Potency [5]: inactive | Potency [10]: inactive | outcome [6]: inactive | Potency [7]: inactive | Potency [8]: inactive | outcome [9]: inactive

NC(N)=Nc1nc(CSCC/C(N)=N/S(N)(=O)=O)cs1
Potency [1]: inactive | Potency [2]: inactive | Potency [3]: inactive | Potency [4]: inactive | Potency [5]: inactive | Potency [10]: inactive | outcome [6]: inactive | Potency [7]: inactive | Potency [8]: inactive | outcome [9]: inactive

CO[Si](OC)(OC)c1ccccc1
Potency [1]: inactive | Potency [2]: inactive | Potency [3]: inactive | Potency [4]: inactive | Potency [5]: inactive | Potency [10]: inactive | outcome [6]: inactive | Potency [7]: inactive | Potency [8]: inactive | outcome [9]: inactive

CCOC(=O)C(C)C(C)=O (stereo not given)
Potency [1]: inactive | Potency [2]: inactive | Potency [3]: inactive | Potency [4]: inactive | Potency [5]: inactive | Potency [10]: inactive | outcome [6]: inactive | Potency [7]: inactive | Potency [8]: inactive | outcome [9]: inactive

NC(N)=NC(=O)Cc1c(Cl)cccc1Cl
Potency [1]: inactive | Potency [2]: inactive | Potency [3]: inactive | Potency [4]: inactive | Potency [5]: inactive | Potency [10]: inactive | outcome [6]: inactive | Potency [8]: inactive | outcome [9]: inactive

[Cl][In]([Cl])[Cl]
Potency [1]: inactive and 61.1 µM (active) | Potency [2]: inactive | Potency [3]: inactive | Potency [4]: inactive | Potency [5]: inactive | Potency [10]: inactive | outcome [6]: inactive | Potency [7]: inactive | Potency [8]: inactive | outcome [9]: inactive

OCCN1CCNCC1
Potency [1]: inactive | Potency [2]: inactive | Potency [3]: inactive | Potency [4]: inactive | Potency [5]: inactive | Potency [10]: inactive | outcome [6]: inactive | Potency [7]: inactive | Potency [8]: inactive | outcome [9]: inactive

c1cnc2cc3c(cc2n1)C1CNCC3C1
Potency [1]: inactive | Potency [2]: inactive | Potency [3]: inactive | Potency [4]: inactive | Potency [5]: inactive | outcome [6]: inactive | Potency [7]: inactive | Potency [8]: inactive | outcome [9]: inactive

CC1COc2c(N3CCN(C)CC3)c(F)cc3c(=O)c(C(=O)O)cn1c23 (stereo not given)
Potency [1]: inactive | Potency [2]: inactive | Potency [3]: inactive | Potency [4]: inactive | outcome [6]: inactive | Potency [7]: inactive | Potency [8]: inactive | outcome [9]: inactive

NC(Cc1ccc(Cl)cc1)C(=O)O (stereo not given)
Potency [1]: inactive | Potency [2]: inactive | Potency [3]: inactive | Potency [4]: inactive | Potency [5]: inactive | outcome [6]: inactive | Potency [7]: inactive | Potency [8]: inactive | outcome [9]: inactive

Cc1c2oc3c(C)ccc(C(=O)N[C@@H]4C(=O)N[C@H](C(C)C)C(=O)N5CCC[C@H]5C(=O)N(C)CC(=O)N(C)[C@@H](C(C)C)C(=O)O[C@@H]4C)c3nc-2c(C(=O)N[C@@H]2C(=O)N[C@H](C(C)C)C(=O)N3CCC[C@H]3C(=O)N(C)CC(=O)N(C)[C@@H](C(C)C)C(=O)O[C@@H]2C)c(N)c1=O (I: T[dV]P[Sar][NMeV] / II: T[dV]P[Sar][NMeV]; ester I:1-I:C, II:1-II:C; linker I:N-II:N via Actinocin(9to1))
Potency [1]: 5.3 nM (active) and 2.7 nM (active) | Potency [2]: inactive | Potency [3]: inactive | Potency [4]: 16.8 nM (active) and 23.7 µM (active) | Potency [5]: inactive | outcome [6]: inactive | Potency [7]: inactive | Potency [8]: inactive | outcome [9]: inactive

O=S(=O)(O)c1ccc2nc(-c3ccccc3)[nH]c2c1
Potency [1]: inactive | Potency [2]: inactive | Potency [3]: 9.44 µM (active) and 26 µM (active) | Potency [4]: inactive | Potency [5]: 9.44 µM (active) and 26 µM (active) | outcome [6]: inactive | Potency [7]: inactive | Potency [8]: inactive | outcome [9]: inactive

CCn1cc(C(=O)O)c(=O)c2cc(F)c(N3CCNC(C)C3)c(F)c21 (stereo not given)
Potency [1]: inactive | Potency [2]: inactive | Potency [3]: inactive | Potency [4]: inactive | Potency [5]: inactive | outcome [6]: inactive | Potency [8]: inactive | outcome [9]: inactive

CCN(CC)C(=O)Nc1ccc(OCC(O)CNC(C)(C)C)c(C(C)=O)c1 (stereo not given)
Potency [1]: inactive | Potency [2]: inactive | Potency [3]: inactive | Potency [4]: inactive | Potency [5]: inactive | outcome [6]: inactive | Potency [8]: inactive | outcome [9]: inactive

CC(=O)OCC1=C(C(=O)O)N2C(=O)[C@@H](NC(=O)Cc3cccs3)[C@H]2SC1
Potency [1]: inactive | Potency [2]: inactive | Potency [3]: inactive | Potency [4]: inactive | Potency [5]: inactive | outcome [6]: inactive | Potency [7]: inactive | Potency [8]: inactive | outcome [9]: inactive

CCCC(=O)c1ccccc1
Potency [1]: inactive | Potency [2]: inactive | Potency [3]: inactive | Potency [4]: inactive | Potency [5]: inactive | outcome [6]: inactive | Potency [7]: inactive | Potency [8]: inactive | outcome [9]: inactive

CC(=O)CC(C)=O
Potency [1]: inactive | Potency [2]: inactive | Potency [3]: inactive | Potency [4]: inactive | Potency [5]: inactive | outcome [6]: inactive | Potency [8]: inactive | outcome [9]: inactive
